# Experimental data: article PMC5540273 (PLoS ONE, 2017)
# Experiments:
# Details in all cases: concentration: 1 μM, replicates: in singlicate; n = 1
# FGFR1 = system: FGFR1
# FGFR2 = system: FGFR2
# FGFR3 = system: FGFR3
# FGFR4 = system: FGFR4
# FGR = system: FGR
# FLT1 = system: FLT1
# FLT3-autoinhibited = system: FLT3-autoinhibited
# FLT3 = system: FLT3
# FLT4 = system: FLT4
# FRK = system: FRK
# FYN = system: FYN
# GAK = system: GAK
# GCN2(Kin.Dom.2,S808G) = system: T1, GCN2(Kin.Dom.2,S808G)
# T1 construct: gene EIF2AK4
# GRK1 = system: GRK1
# GRK2 = system: T2, GRK2
# T2 construct: gene ADRBK1
# GRK3 = system: T3, GRK3
# T3 construct: gene ADRBK2
# GRK4 = system: GRK4
# GRK7 = system: GRK7
# GSK3A = system: GSK3A
# GSK3B = system: GSK3B
# 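Note: KINOMEscan kinase panel screen.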
SMILES,%Inh (FGFR1),%Inh (FGFR2),%Inh (FGFR3),%Inh (FGFR4),%Inh (FGR),%Inh (FLT1),%Inh (FLT3-autoinhibited),%Inh (FLT3),%Inh (FLT4),%Inh (FRK),%Inh (FYN),%Inh (GAK),"%Inh (GCN2(Kin.Dom.2,S808G))",%Inh (GRK1),%Inh (GRK2),%Inh (GRK3),%Inh (GRK4),%Inh (GRK7),%Inh (GSK3A),%Inh (GSK3B)
Clc1ccc(-c2nn3ncccc3c2-c2ccnc(Nc3ccc4c(c3)OCCO4)n2)cc1 [GW829116],0%,0%,0%,0%,75%,54%,0%,59%,35%,0%,0%,68%,6%,0%,0%,0%,0%,0%,24%,0%
COc1cc(Nc2nccc(N3CCC(NC(=O)c4cc5ccccc5s4)C3)n2)cc(OC)c1OC (stereo not drawn) [GSK1379760],0%,0%,18%,0%,23%,36%,3%,33%,26%,9%,8%,27%,4%,0%,0%,17%,19%,0%,0%,4%
Cn1cc(-c2ccc3c(c2)CCN3C(=O)Cc2cccc(Cl)c2)c2c(N)ncnc21 [GSK2606590],23%,0%,0%,0%,35%,59%,1%,91.8%,45%,8%,27%,33%,43%,5%,0%,0%,11%,0%,5%,3%
c1ccc(Oc2ccc(Nc3ccnc4cc(-c5ccc(CNCCN6CCOCC6)o5)ccc34)cc2)nc1 [GW567145],0%,4%,10%,0%,68%,3%,8%,91%,0%,13%,57%,82%,0%,0%,0%,48%,0%,0%,6%,0%
Nc1ncc(-c2cccnc2)c2scc(-c3ccc4c(c3)CCN4C(=O)Cc3ccccc3)c12 [GSK683281],31%,10%,7%,12%,25%,47%,5%,83%,35%,6%,32%,23%,75%,0%,0%,0%,22%,0%,24%,29%
COC(=O)Nc1nc2cc(Oc3ccc(NC(=O)Nc4cc(C(F)(F)F)ccc4F)cn3)ccc2[nH]1.Cl.Cl [GW681170],7%,0%,4%,3%,15%,94.1%,40%,99.1%,79%,55%,41%,5%,0%,0%,0%,0%,0%,0%,0%,8%
CC(C)(C)c1ccc2nccc(Nc3cccc(O)c3)c2c1 [GW856795],0%,0%,0%,0%,54%,0%,64%,10%,0%,84%,71%,62%,15%,9%,39%,0%,16%,17%,0%,9%
C[C@@H]1CC[C@@H](C(=O)Nc2ccccc2)CN1c1cc(-c2ccc3c(N)n[nH]c3c2)nc(N)n1 [GSK2286062],0%,0%,4%,0%,19%,0%,0%,0%,0%,0%,25%,19%,0%,0%,0%,10%,0%,0%,0%,0%
Cn1cc(-c2[nH]c3cc(NC(=O)[C@H](N)C4CCCCC4)cc4c3c2C=NNC4=O)cn1,97.9%,89%,86%,97.3%,87%,81%,96.3%,100%,99.5%,0%,89%,99.8%,99.3%,11%,96.9%,100%,97.1%,40%,0%,2%
